Reference: PubChem BioAssay (Tox21)
Records with an inconclusive call do not appear. The source made the active and inactive calls. Unless noted, calls follow the shape of the dose curve; as a rule, active = well fitted curve in the direction sought with a large enough effect in the repeat runs; inconclusive = weak or mixed curves; inactive = no such curve, though single readings can be large; an effect the other way counts as inactive or inconclusive.

Assays:
[1] = qHTS assay to identify aromatase inhibitors - cell viability counter screen (AID 743084);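 also: cells stimulated with testosterone during compound exposure; nearly all actives have a fitted effect of over 55% in size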
[2] = molecular target: Aryl hydrocarbon receptor (Homo sapiens) (UniProt P35869); experiment: qHTS assay to identify small molecule that activate the aryl hydrocarbon receptor (AhR) signaling pathway (AID 743085);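 also: HG2L7.5c1 human HepG2 liver cells with stably integrated DRE-driven firefly reporter; series mostly up to about 70 µM; nearly all actives have a fitted effect of over 15% in size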
Sequence of Aryl hydrocarbon receptor (Homo sapiens) (P35869 whole entry, looked up): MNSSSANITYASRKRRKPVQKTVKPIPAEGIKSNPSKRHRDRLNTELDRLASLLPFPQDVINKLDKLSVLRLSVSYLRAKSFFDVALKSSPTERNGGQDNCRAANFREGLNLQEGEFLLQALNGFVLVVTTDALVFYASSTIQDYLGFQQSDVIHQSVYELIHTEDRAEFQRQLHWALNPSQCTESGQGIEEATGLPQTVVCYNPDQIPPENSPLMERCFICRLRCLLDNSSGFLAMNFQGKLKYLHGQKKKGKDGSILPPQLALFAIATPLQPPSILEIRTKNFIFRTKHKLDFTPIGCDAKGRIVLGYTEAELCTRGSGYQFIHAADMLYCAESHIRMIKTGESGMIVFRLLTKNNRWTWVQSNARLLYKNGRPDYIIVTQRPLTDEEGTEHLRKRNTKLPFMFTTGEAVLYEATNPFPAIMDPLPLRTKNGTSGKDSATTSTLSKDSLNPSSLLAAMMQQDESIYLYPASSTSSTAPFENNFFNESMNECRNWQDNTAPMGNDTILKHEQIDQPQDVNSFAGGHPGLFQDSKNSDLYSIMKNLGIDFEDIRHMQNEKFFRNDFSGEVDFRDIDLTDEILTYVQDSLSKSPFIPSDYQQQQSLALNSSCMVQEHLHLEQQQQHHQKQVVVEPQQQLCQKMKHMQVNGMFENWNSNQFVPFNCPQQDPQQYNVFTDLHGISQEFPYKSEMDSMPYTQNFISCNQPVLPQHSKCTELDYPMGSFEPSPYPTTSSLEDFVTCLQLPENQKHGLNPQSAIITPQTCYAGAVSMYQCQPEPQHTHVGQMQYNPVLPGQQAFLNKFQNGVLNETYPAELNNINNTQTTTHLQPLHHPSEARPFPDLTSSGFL
Method in brief: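 HepG2 cells (HG2L7.5c1) stably carrying a firefly luciferase reporter driven by 20 dioxin responsive elements were exposed to compound for 24 h at 37C after a 5 h settling period; luminescence rise (ONE-Glo) indicated activation.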

[3] = qHTS assay to identify small molecule that activate the aryl hydrocarbon receptor (AhR) signaling pathway - cell viability counter screen (AID 743086);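 also: HepG2 liver cells carrying the AhR DRE luciferase reporter; series mostly up to about 70 µM; nearly all actives have a fitted effect of over 45% in size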
Method in brief: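 HepG2-AhR-luc (HG2L7.5c1) cells, 4000/well, were preincubated 5 h at 37C, exposed to compound in qHTS format for 24 hr at 37C, then given CellTiter-Fluor for 30 min; viability was read as fluorescence in the reporter wells.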

[4] = molecular target: Peroxisome proliferator-activated receptor gamma (Homo sapiens) (UniProt P37231); experiment: qHTS assay to identify small molecule agonists of the peroxisome proliferator-activated receptor gamma (PPARg) signaling pathway (AID 743094; active = well fitted activation curve with a large enough effect in the signal ratio in the repeat runs, not every such curve was filed as active; the % refers to the signal ratio)
Sequence of Peroxisome proliferator-activated receptor gamma (Homo sapiens) (P37231 whole entry, looked up): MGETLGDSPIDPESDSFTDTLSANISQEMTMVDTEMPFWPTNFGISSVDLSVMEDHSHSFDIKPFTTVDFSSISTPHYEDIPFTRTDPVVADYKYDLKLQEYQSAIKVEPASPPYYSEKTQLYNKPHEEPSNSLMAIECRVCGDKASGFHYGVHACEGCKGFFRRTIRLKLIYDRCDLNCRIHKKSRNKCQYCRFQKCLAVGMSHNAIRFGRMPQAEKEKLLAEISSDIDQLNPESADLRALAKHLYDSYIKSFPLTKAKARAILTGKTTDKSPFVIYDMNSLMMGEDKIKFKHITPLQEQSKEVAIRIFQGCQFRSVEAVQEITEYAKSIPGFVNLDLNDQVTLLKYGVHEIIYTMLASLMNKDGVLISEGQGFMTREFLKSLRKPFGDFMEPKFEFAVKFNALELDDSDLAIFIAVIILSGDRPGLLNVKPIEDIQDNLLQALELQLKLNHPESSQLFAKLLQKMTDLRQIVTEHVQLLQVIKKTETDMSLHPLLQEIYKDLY
Method in brief: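 Cell-based bla reporter, HEK293H background, PPARg-driven UAS. Pre-incubation 5 h, 37C, 5% CO2. Compound 17 h, 37C. Substrate 1 h RT; fluorescence.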

[5] = molecular target: Peroxisome proliferator-activated receptor gamma (Homo sapiens) (UniProt P37231); experiment: qHTS assay to identify small molecule antagonists of the peroxisome proliferator-activated receptor gamma (PPARg) signaling pathway (AID 743191; calls by dose curve; also: series mostly up to about 63 µM; nearly all actives have a fitted effect of over 30% in size)
Method in brief: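 GeneBLAzer PPARg UAS-bla HEK293H cells carrying a UAS-driven beta-lactamase reporter were plated at 3000 cells/well, preincubated 5 h at 37C, then given compound for 17 h at 37C; LiveBLAzer B/G FRET substrate was read after 1 h at room temperature.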

[6] = qHTS assay to identify small molecule antagonists of the peroxisome proliferator-activated receptor gamma (PPARg) signaling pathway - cell viability counter screen (AID 743194); also: nearly all actives have a fitted effect of over 55% in size
Method in brief: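 PPARg-UAS-bla HEK293H cells were plated, rested 5 h at 37 C, then treated with compounds plus rosiglitazone (50 nM final) for 17 h at 37 C; viability was then read by CellTiter-Glo luminescence after 30 min at room temperature.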

[7] = qHTS assay for small molecule activators of the heat shock response signaling pathway (AID 743210; active = well fitted activation curve with a large enough effect in the signal ratio in the repeat runs, with a control signal flat, not every such curve was filed as active; the % refers to the signal ratio; also: series mostly up to about 63 µM)
Method in brief: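 Heat shock element–beta-lactamase HeLa reporter cells; qHTS with compounds for 5 h at 37 C; detection by FRET substrate fluorescence after 2.5 h at RT.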

[8] = qHTS assay to identify small molecule agonists of the peroxisome proliferator-activated receptor delta (PPARd) signaling pathway - cell viability counter screen (AID 743211); also: nearly all actives have a fitted effect of over 55% in size
Method in brief: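 PPARd-bla HEK293H cells (UAS-beta-lactamase reporter) were treated with compounds for 17 h at 37 C. Viability was then read in the same wells by CellTiter-Glo luminescence after 30 min at room temperature.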

[9] = molecular target: Peroxisome proliferator-activated receptor delta (Homo sapiens) (UniProt Q03181); experiment: qHTS assay to identify small molecule agonists of the peroxisome proliferator-activated receptor delta (PPARd) signaling pathway (AID 743212; calls by dose curve)
Sequence of Peroxisome proliferator-activated receptor delta (Homo sapiens) (Q03181 whole entry, looked up): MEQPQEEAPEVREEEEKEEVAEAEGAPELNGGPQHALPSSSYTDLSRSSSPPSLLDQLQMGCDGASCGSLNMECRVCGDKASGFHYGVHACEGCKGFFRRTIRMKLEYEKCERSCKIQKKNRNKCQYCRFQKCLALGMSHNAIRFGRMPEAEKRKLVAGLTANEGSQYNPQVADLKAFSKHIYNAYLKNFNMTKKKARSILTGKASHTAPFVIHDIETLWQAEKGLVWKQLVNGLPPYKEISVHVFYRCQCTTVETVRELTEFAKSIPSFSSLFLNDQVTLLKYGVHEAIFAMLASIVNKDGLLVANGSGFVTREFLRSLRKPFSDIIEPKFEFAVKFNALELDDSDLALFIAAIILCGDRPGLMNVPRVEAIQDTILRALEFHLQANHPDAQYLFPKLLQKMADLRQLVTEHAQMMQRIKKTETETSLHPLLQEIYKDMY
Method in brief: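 Beta-lactamase reporter read by fluorescence (LiveBLAzer B/G FRET, 2 h, room temperature). Test agents, in DMSO, incubated at 37 C with PPARd-bla HEK293H cells.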

[10] = qHTS assay to identify small molecule antagonists of the peroxisome proliferator-activated receptor delta (PPARd) signaling pathway - cell viability counter screen (AID 743213); also: nearly all actives have a fitted effect of over 50% in size
Method in brief: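 CellTiter-Glo was added to PPARd-bla HEK293H wells following 17 h compound treatment in the presence of 300 nM L165041. Luminescence was recorded after 30 min at room temperature.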

[11] = molecular target: Peroxisome proliferator-activated receptor delta (Homo sapiens) (UniProt Q03181); experiment: qHTS assay to identify small molecule antagonists of the peroxisome proliferator-activated receptor delta (PPARd) signaling pathway (AID 743215; active = well fitted inhibition curve with a large enough effect in the signal ratio in the repeat runs, not every such curve was filed as active; the % refers to the signal ratio;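 also: cells stimulated with agonist L165041 at 300 nM final during compound exposure; series mostly up to about 62 µM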)
Method in brief: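 Fluorescence from cleaved LiveBLAzer B/G FRET substrate (2 h, room temperature) reports PPARd-driven beta-lactamase in HEK293H UAS-bla cells. Cells had been treated 17 h at 37 C with compound plus 300 nM final L165041.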

[12] = qHTS assay to identify small molecule agonists of the farnesoid-X-receptor (FXR) signaling pathway - cell viability counter screen (AID 743218); also: nearly all actives have a fitted effect of over 45% in size
Method in brief: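 Readout: CellTiter-Glo luminescence, 30 min RT, multiplexed after the FXR-bla FRET reading. HEK 293T FXR-UAS-bla cells received compound 5 h post-plating and were incubated 16 h at 37 C.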

[13] = qHTS assay to identify small molecule antagonists of the farnesoid-X-receptor (FXR) signaling pathway - cell viability counter screen (AID 743221; active = well fitted cell-killing curve with a large enough effect in the repeat runs, not every such curve was filed as active; also: nearly all actives have a fitted effect of over 50% in size)
Method in brief: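 FXR-UAS-bla HEK 293T cells were treated with test compounds plus chenodeoxycholic acid (50 uM final) for 16 h at 37 C. Cell viability in the same wells was then read as CellTiter-Glo luminescence after 30 min at room temperature.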

[14] = molecular target: Vitamin D3 receptor (Homo sapiens) (UniProt P11473); experiment: qHTS assay to identify small molecule agonists of the vitamin D receptor (VDR) signaling pathway (AID 743222; calls by dose curve)
Sequence of Vitamin D3 receptor (Homo sapiens) (P11473 whole entry, looked up): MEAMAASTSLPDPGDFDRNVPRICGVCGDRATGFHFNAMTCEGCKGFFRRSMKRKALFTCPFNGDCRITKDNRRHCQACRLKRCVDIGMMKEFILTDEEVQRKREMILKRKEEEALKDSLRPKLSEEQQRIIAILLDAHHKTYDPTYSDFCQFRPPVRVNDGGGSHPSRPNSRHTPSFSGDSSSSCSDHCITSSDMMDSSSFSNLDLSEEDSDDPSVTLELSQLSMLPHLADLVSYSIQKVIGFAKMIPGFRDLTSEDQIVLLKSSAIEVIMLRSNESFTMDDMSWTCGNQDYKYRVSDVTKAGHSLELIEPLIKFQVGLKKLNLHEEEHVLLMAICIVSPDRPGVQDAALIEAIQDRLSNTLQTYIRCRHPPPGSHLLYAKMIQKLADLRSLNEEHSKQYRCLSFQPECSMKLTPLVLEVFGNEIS
Method in brief: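 Following 4 h attachment at 37C, VDR-bla cells (2,000 per well) received DMSO-dissolved compounds or controls. After 16 h incubation, LiveBLAzer B/G FRET substrate was added and fluorescence read 2 h later at room temperature.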

[15] = molecular target: Vitamin D3 receptor (Homo sapiens) (UniProt P11473); experiment: qHTS assay to identify small molecule antagonists of the vitamin D receptor (VDR) signaling pathway (AID 743223; active = well fitted inhibition curve with a large enough effect in the signal ratio in the repeat runs, not every such curve was filed as active; the % refers to the signal ratio)
Method in brief: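 VDR-bla cells were plated, incubated 4 h at 37C, then given compound and 1alpha,25-dihydroxyvitamin D3 (3 nM final). After 16 h at 37C, LiveBLAzer B/G FRET substrate was added for 2 h at room temperature and fluorescence read.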

[16] = qHTS assay for small molecule agonists of the antioxidant response element (ARE) signaling pathway - cell viability counter screen (AID 743203; calls by dose curve; also: nearly all actives have a fitted effect of over 55% in size)
Method in brief: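 Measured in the same wells as the beta-lactamase ARE reporter, this read-out is CellTiter-Glo luminescence from HepG2 ARE-bla cells given compounds for 16 hrs.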

[17] = qHTS assay for small molecule activators of the heat shock response signaling pathway - cell viability counter screen (AID 743209); also: nearly all actives have a fitted effect of over 50% in size
Method in brief: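 Same-well multiplex: after 2.5 h room-temperature incubation with LiveBLAzer B/G substrate and fluorescence reading, CellTiter-Glo reagent was added to HSE-bla HeLa cells that had received compound for 5 h at 37 C; luminescence read after 30 min.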

[18] = qHTS assay for small molecule agonists of the antioxidant response element (ARE) signaling pathway (AID 743202; active = well fitted activation curve with a large enough effect in the signal ratio in the repeat runs, not every such curve was filed as active; the % refers to the signal ratio)
Method in brief: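 Following a 16 h, 37 C exposure of reporter HepG2 cells (ARE-driven beta-lactamase, 2,000 cells/well) to compounds, FRET substrate was applied for 2 h at room temperature and fluorescence intensity recorded.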

[19] = molecular target: Bile acid receptor (Homo sapiens) (UniProt Q96RI1); experiment: qHTS assay to identify small molecule antagonists of the farnesoid-X-receptor (FXR) signaling pathway (AID 743217; active = well fitted inhibition curve with a large enough effect in the signal ratio in the repeat runs, not every such curve was filed as active; the % refers to the signal ratio)
Sequence of Bile acid receptor (Homo sapiens) (Q96RI1 whole entry, looked up): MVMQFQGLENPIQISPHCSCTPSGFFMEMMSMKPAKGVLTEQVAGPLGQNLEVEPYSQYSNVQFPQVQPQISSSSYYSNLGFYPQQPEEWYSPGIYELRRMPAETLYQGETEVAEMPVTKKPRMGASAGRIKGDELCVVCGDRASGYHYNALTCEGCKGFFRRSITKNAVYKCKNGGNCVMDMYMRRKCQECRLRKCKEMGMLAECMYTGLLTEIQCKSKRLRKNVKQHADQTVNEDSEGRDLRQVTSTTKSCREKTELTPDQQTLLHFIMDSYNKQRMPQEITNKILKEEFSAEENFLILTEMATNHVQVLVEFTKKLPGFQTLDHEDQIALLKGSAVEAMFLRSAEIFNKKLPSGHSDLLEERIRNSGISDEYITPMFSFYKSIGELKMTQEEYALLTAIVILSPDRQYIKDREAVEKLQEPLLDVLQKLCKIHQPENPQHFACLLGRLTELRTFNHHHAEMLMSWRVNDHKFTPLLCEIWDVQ
Method in brief: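 FRET fluorescence after 2 h room-temperature LiveBLAzer loading gives the readout. Prior step: FXR-bla HEK 293T cells, seeded and incubated 5 h, received test compounds plus 50 uM final CDCA for 16 h at 37 °C.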

[20] = molecular target: Bile acid receptor (Homo sapiens) (UniProt Q96RI1); experiment: qHTS assay to identify small molecule agonists of the farnesoid-X-receptor (FXR) signaling pathway (AID 743220; active = well fitted activation curve with a large enough effect in the signal ratio in the repeat runs, not every such curve was filed as active; the % refers to the signal ratio)
Method in brief: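 FXR-UAS-bla HEK 293T cells carrying a UAS-driven beta-lactamase reporter were plated for 5 h at 37C/5% CO2, then exposed to DMSO-dissolved Tox21 10K compounds for 16 h at 37C. A LiveBLAzer B/G FRET substrate was loaded for 2 h at room temperature before fluorescence reading.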

Measured: Potency

O=C(O)C[C@H](NC(=O)OCc1ccccc1)C(=O)O
not listed: [16] | [17] | [18] | [19] | [20]
inactive: all other assays above

C/C=C/C=C/C=O
not listed: [6] | [10] | [11] | [15] | [18] | [19] | [20]
inactive: all other assays above

CC(=O)c1ccc([N+](=O)[O-])cc1
not listed: [14] | [19] | [20]
inactive: all other assays above

O=C1CCCCCCCCCCOCCCCO1
not listed: [7] | [13] | [19] | [20]
inactive: all other assays above

O[C@@H]1CO[C@H]2[C@@H]1OC[C@@H]2O
not listed: [11]
inactive: all other assays above

CC1(C)O[C@@H]2C[C@H]3[C@@H]4C[C@H](F)C5=CC(=O)C=C[C@]5(C)[C@H]4[C@@H](O)C[C@]3(C)[C@]2(C(=O)CO)O1
not listed: [5] | [14] | [15]
inactive: all other assays above

NC(=O)c1ccncc1
not listed: [12] | [15] | [19] | [20]
inactive: all other assays above

CC1(C)S[C@@H]2[C@H](NC(=O)C(c3ccccc3)S(=O)(=O)O)C(=O)N2[C@H]1C(=O)O (some centres not stated)
not listed: [9] | [11] | [17] | [18] | [19] | [20]
inactive: all other assays above
